Where “and” joins values, the source holds several entries; their conditions need not be identical. Equal entries are not always repeated. Where two headings read alike, the source gives them in different places.
How the values were obtained:
CHEK2 = details: concentration: 1 μM, replicates: in singlicate; n = 1
CIT = details: n = 1
CLK1 = details: n = 1
CLK2 = details: concentration: 1 μM, replicates: in singlicate; n = 1
CLK3 = details: n = 1
CLK4 = details: n = 1
CSF1R-autoinhibited = details: concentration: 1 μM, replicates: in singlicate; n = 1
CSF1R = details: n = 1
CSK = details: n = 1
CSNK1A1L = details: n = 1
CSNK1A1 = details: concentration: 1 μM, replicates: in singlicate; n = 1
CSNK1D = details: n = 1
CSNK1E = details: n = 1
CSNK1G1 = details: n = 1
CSNK1G2 = details: concentration: 1 μM, replicates: in singlicate; n = 1
CSNK1G3 = details: n = 1
CSNK2A1 = details: n = 1
CSNK2A2 = details: n = 1
CTK = system: T1, CTK; details: concentration: 1 μM, replicates: in singlicate; n = 1
T1 construct: gene MATK

DAPK1 = details: n = 1
[1] = concentration: 1 μM, replicates: in singlicate
[2] = concentration: 1 μM,replicates: in singlicate, 1 µM
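Further: KINOMEscan kinase panel screen.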

Structure (SMILES): COc1cc2ncn(-c3cc(OCC4CCCO4)c(C(N)=O)s3)c2cc1OC (stereo not shown) [GSK204607]
- %Inh (CHEK2): 20%
- %Inh (CIT; [1]): 12%
- %Inh (CLK1; [1]): 22%
- %Inh (CLK2): 0%
- %Inh (CLK3; [1]): 10%
- %Inh (CLK4; [1]): 18%
- %Inh (CSF1R-autoinhibited): 3%
- %Inh (CSF1R; [1]): 5%
- %Inh (CSK; [1]): 0%
- %Inh (CSNK1A1L; [1]): 0%
- %Inh (CSNK1A1): 0%
- %Inh (CSNK1D; [1]): 8%
- %Inh (CSNK1E; [1]): 17%
- %Inh (CSNK1G1; [1]): 1%
- %Inh (CSNK1G2): 0%
- %Inh (CSNK1G3; [1]): 26%
- %Inh (CSNK2A1; [1]): 8%
- %Inh (CSNK2A2; [1]): 9%
- %Inh (CTK): 0%
- %Inh (DAPK1; [1]): 29%

Structure (SMILES): Cc1csc(-c2nc(Nc3ccncc3)c3ccccc3n2)n1 [GW869640]
- %Inh (CHEK2): 15%
- %Inh (CIT; [1]): 61%
- %Inh (CLK1; [1]): 15%
- %Inh (CLK2): 19%
- %Inh (CLK3; [1]): 35%
- %Inh (CLK4; [1]): 8%
- %Inh (CSF1R-autoinhibited): 28%
- %Inh (CSF1R; [1]): 0%
- %Inh (CSK; [1]): 3%
- %Inh (CSNK1A1L; [1]): 10%
- %Inh (CSNK1A1): 28%
- %Inh (CSNK1D; [1]): 46%
- %Inh (CSNK1E; [1]): 41%
- %Inh (CSNK1G1; [1]): 0%
- %Inh (CSNK1G2): 9%
- %Inh (CSNK1G3; [1]): 0%
- %Inh (CSNK2A1; [1]): 28%
- %Inh (CSNK2A2; [1]): 26%
- %Inh (CTK): 36%
- %Inh (DAPK1; [1]): 22%

Structure (SMILES): Cc1cc(N2Cc3ccccc3C2)nc(Nc2ccc(S(=O)(=O)N3CCOCC3)cc2)n1.Cl [GSK1669917]
- %Inh (CHEK2): 0%
- %Inh (CIT; [1]): 0%
- %Inh (CLK1; [1]): 9%
- %Inh (CLK2): 0%
- %Inh (CLK3; [1]): 1%
- %Inh (CLK4; [1]): 11%
- %Inh (CSF1R-autoinhibited): 0%
- %Inh (CSF1R; [1]): 4%
- %Inh (CSK; [1]): 0%
- %Inh (CSNK1A1L; [1]): 0%
- %Inh (CSNK1A1): 0%
- %Inh (CSNK1D; [1]): 0%
- %Inh (CSNK1E; [1]): 4%
- %Inh (CSNK1G1; [1]): 0%
- %Inh (CSNK1G2): 0%
- %Inh (CSNK1G3; [1]): 19%
- %Inh (CSNK2A1; [1]): 2%
- %Inh (CSNK2A2; [1]): 7%
- %Inh (CTK): 0%
- %Inh (DAPK1; [1]): 0%

Structure (SMILES): COC(=O)c1c(-c2ccccc2)c2cc(OC)ccc2c(=O)n1Cc1ccccc1
- %Inh (CHEK2): 15%
- %Inh (CIT; [1]): 6%
- %Inh (CLK1; [1]): 0%
- %Inh (CLK2): 4%
- %Inh (CLK3; [1]): 0%
- %Inh (CLK4; [1]): 5%
- %Inh (CSF1R-autoinhibited): 20%
- %Inh (CSF1R; [1]): 51%
- %Inh (CSK; [1]): 0%
- %Inh (CSNK1A1L; [1]): 4%
- %Inh (CSNK1A1): 9%
- %Inh (CSNK1D; [1]): 0%
- %Inh (CSNK1E; [1]): 0%
- %Inh (CSNK1G1; [1]): 8%
- %Inh (CSNK1G2): 0%
- %Inh (CSNK1G3; [1]): 0%
- %Inh (CSNK2A1; [1]): 0%
- %Inh (CSNK2A2; [1]): 27%
- %Inh (CTK): 26%
- %Inh (DAPK1; [1]): 37%

Structure (SMILES): Cc1ccc(-c2cc(-c3c[nH]nc3-c3ccccn3)ccn2)cc1 [GW684088]
- %Inh (CHEK2): 53%
- %Inh (CIT; [1]): 26%
- %Inh (CLK1; [1]): 14%
- %Inh (CLK2): 9%
- %Inh (CLK3; [1]): 0%
- %Inh (CLK4; [1]): 38%
- %Inh (CSF1R-autoinhibited): 49%
- %Inh (CSF1R; [1]): 14%
- %Inh (CSK; [1]): 0%
- %Inh (CSNK1A1L; [1]): 0%
- %Inh (CSNK1A1): 21%
- %Inh (CSNK1D; [1]): 26%
- %Inh (CSNK1E; [1]): 18%
- %Inh (CSNK1G1; [1]): 10%
- %Inh (CSNK1G2): 22%
- %Inh (CSNK1G3; [1]): 24%
- %Inh (CSNK2A1; [1]): 0%
- %Inh (CSNK2A2; [1]): 0%
- %Inh (CTK): 0%
- %Inh (DAPK1; [1]): 11%

Structure (SMILES): CN1C(=O)C(Nc2ccc(Cl)c(C(=O)O)c2)=C(c2ccc(Cl)cc2)C1=O [SB-404290]
- %Inh (CHEK2): 0%
- %Inh (CIT; [1]): 0%
- %Inh (CLK1; [1]): 18%
- %Inh (CLK2): 7%
- %Inh (CLK3; [1]): 25%
- %Inh (CLK4; [1]): 2%
- %Inh (CSF1R-autoinhibited): 0%
- %Inh (CSF1R; [1]): 3%
- %Inh (CSK; [1]): 0%
- %Inh (CSNK1A1L; [1]): 15%
- %Inh (CSNK1A1): 0%
- %Inh (CSNK1D; [1]): 0%
- %Inh (CSNK1E; [1]): 38%
- %Inh (CSNK1G1; [1]): 0%
- %Inh (CSNK1G2): 0%
- %Inh (CSNK1G3; [1]): 15%
- %Inh (CSNK2A1; [1]): 18%
- %Inh (CSNK2A2; [1]): 7%
- %Inh (CTK): 0%
- %Inh (DAPK1; [1]): 0%

Structure (SMILES): Cl.Oc1ccc(-c2nc(-c3ccccc3)[nH]c2-c2ccncc2)cc1 [SB-428218]
- %Inh (CHEK2): 0%
- %Inh (CIT; [1]): 0%
- %Inh (CLK1; [1]): 0%
- %Inh (CLK2): 6%
- %Inh (CLK3; [1]): 0%
- %Inh (CLK4; [1]): 0%
- %Inh (CSF1R-autoinhibited): 55%
- %Inh (CSF1R; [1]): 10%
- %Inh (CSK; [1]): 0%
- %Inh (CSNK1A1L; [1]): 11%
- %Inh (CSNK1A1): 0%
- %Inh (CSNK1D; [1]): 37%
- %Inh (CSNK1E; [1]): 28%
- %Inh (CSNK1G1; [1]): 18%
- %Inh (CSNK1G2): 0%
- %Inh (CSNK1G3; [1]): 0%
- %Inh (CSNK2A1; [1]): 0%
- %Inh (CSNK2A2; [1]): 0%
- %Inh (CTK): 0%
- %Inh (DAPK1; [1]): 3%

Structure (SMILES): CSc1nn2c(=O)cc(N3CCOCC3)nc2n1Cc1cccc(C(F)(F)F)c1C [GSK2363608]
- %Inh (CHEK2): 0%
- %Inh (CIT; [2]): 23% and 2%
- %Inh (CLK1; [2]): 43% and 31%
- %Inh (CLK2): 0%
- %Inh (CLK3; [2]): 0% and 6%
- %Inh (CLK4; [2]): 17% and 0%
- %Inh (CSF1R-autoinhibited): 0%
- %Inh (CSF1R; [2]): 23% and 9%
- %Inh (CSK; [2]): 11% and 0%
- %Inh (CSNK1A1L; [2]): 8% and 7%
- %Inh (CSNK1A1): 0%
- %Inh (CSNK1D; [2]): 27% and 8%
- %Inh (CSNK1E; [2]): 25% and 19%
- %Inh (CSNK1G1; [2]): 100% and 4%
- %Inh (CSNK1G2): 0%
- %Inh (CSNK1G3; [2]): 41% and 20%
- %Inh (CSNK2A1; [2]): 7% and 0%
- %Inh (CSNK2A2; [2]): 7% and 0%
- %Inh (CTK): 0%
- %Inh (DAPK1; [2]): 3% and 0%

Structure (SMILES): Cc1c(Cn2ccn3c(=O)cc(N4CCOCC4)nc23)cccc1C(F)(F)F [GSK2289044]
- %Inh (CHEK2): 0%
- %Inh (CIT; [1]): 22%
- %Inh (CLK1; [1]): 33%
- %Inh (CLK2): 54%
- %Inh (CLK3; [1]): 20%
- %Inh (CLK4; [1]): 33%
- %Inh (CSF1R-autoinhibited): 0%
- %Inh (CSF1R; [1]): 9%
- %Inh (CSK; [1]): 0%
- %Inh (CSNK1A1L; [1]): 0%
- %Inh (CSNK1A1): 33%
- %Inh (CSNK1D; [1]): 6%
- %Inh (CSNK1E; [1]): 25%
- %Inh (CSNK1G1; [1]): 19%
- %Inh (CSNK1G2): 5%
- %Inh (CSNK1G3; [1]): 18%
- %Inh (CSNK2A1; [1]): 0%
- %Inh (CSNK2A2; [1]): 3%
- %Inh (CTK): 0%
- %Inh (DAPK1; [1]): 13%

Structure (SMILES): COc1ccc(CNC(=O)NC2CCN(c3ccnc(Nc4cc(OC)c(OC)c(OC)c4)n3)C2)cc1 (stereo not shown) [GSK1379748]
- %Inh (CHEK2): 47%
- %Inh (CIT; [1]): 20%
- %Inh (CLK1; [1]): 11%
- %Inh (CLK2): 0%
- %Inh (CLK3; [1]): 0%
- %Inh (CLK4; [1]): 0%
- %Inh (CSF1R-autoinhibited): 17%
- %Inh (CSF1R; [1]): 13%
- %Inh (CSK; [1]): 0%
- %Inh (CSNK1A1L; [1]): 0%
- %Inh (CSNK1A1): 0%
- %Inh (CSNK1D; [1]): 0%
- %Inh (CSNK1E; [1]): 14%
- %Inh (CSNK1G1; [1]): 0%
- %Inh (CSNK1G2): 0%
- %Inh (CSNK1G3; [1]): 23%
- %Inh (CSNK2A1; [1]): 6%
- %Inh (CSNK2A2; [1]): 9%
- %Inh (CTK): 0%
- %Inh (DAPK1; [1]): 0%

Structure (SMILES): Cl.c1ccc(-c2n[nH]cc2-c2ccnc(-c3ccc(CN4CCOCC4)cc3)c2)nc1 [GW776245]
- %Inh (CHEK2): 0%
- %Inh (CIT; [1]): 10%
- %Inh (CLK1; [1]): 0%
- %Inh (CLK2): 10%
- %Inh (CLK3; [1]): 0%
- %Inh (CLK4; [1]): 0%
- %Inh (CSF1R-autoinhibited): 0%
- %Inh (CSF1R; [1]): 0%
- %Inh (CSK; [1]): 10%
- %Inh (CSNK1A1L; [1]): 1%
- %Inh (CSNK1A1): 61%
- %Inh (CSNK1D; [1]): 58%
- %Inh (CSNK1E; [1]): 37%
- %Inh (CSNK1G1; [1]): 16%
- %Inh (CSNK1G2): 36%
- %Inh (CSNK1G3; [1]): 0%
- %Inh (CSNK2A1; [1]): 0%
- %Inh (CSNK2A2; [1]): 0%
- %Inh (CTK): 0%
- %Inh (DAPK1; [1]): 13%

From PMC5540273 (PLoS ONE, 2017)
